Assay outcomes from PubChem.
Hits are enriched below; roughly 19% of the tested compounds scored in any of these assays.
HT1080 IDH1KD tx: HT-1080 IDH1 knockdown cell toxicity (counter line) | hit rate 2% among 360,000 | HT-1080 IDH1 knockdown viability, ATP luminescence, 48 h | Potency, µM (titrated, usually from 46.1 µM), inactives show top-dose activity, negative = toxicity, hits mostly cytotoxic | AID 686971;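 note: potency is the fitted concentration of half-maximal effect; 0% = DMSO wells and -100% = cell-free medium wells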
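Cytotoxicity counter-line: IDH1KD HT-1080, 48 h, CellTiter-Glo. Curves classed by r2, magnitude and activity.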
TDP1 cell CPT: growth inhibition of DT40 Tdp1-/-;hTDP1 cells with camptothecin (screen for TDP1 inhibitors) | chicken DT40 Tdp1-/-;hTDP1 cells + 20 nM CPT, ATP luminescence, 48 h | Potency, µM (top dose mostly 46.2 µM), for the others: at the top dose activity change, negative = growth inhibition, actives largely listed as inhibitors | hit rate 12% among 420,000; note: potency is the fitted concentration of half-maximal effect; nearly all actives have a fitted effect of over 55% in size
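Cell growth measured by CellTiter-Glo luminescence after a minimum 48 h, 37 C compound exposure with 20 nM CPT in Tdp1-knockout DT40 cells stably expressing hTDP1, seeded 400/well; qHTS titration format.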
IL-1B inflam inh: inhibitors of inflammasome signaling (IL-1 beta secretion) | hit rate 4.7% among 360,000 | activity change, % at 57.5 µM | THP-1 LPS/ATP IL-1B secretion, AlphaLISA, 16 h; hits give low values; in the data active = activity change below about -50%; inconclusive = mostly about -30% to -49%
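Secreted IL-1B measured by AlphaLISA bead assay after 16 h compound exposure of THP-1 cells; compounds (final up to 57.5 uM) added 1 h before LPS (250 ng/mL) and ATP (1.25 mM) stimulation; lower signal means less secretion.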
HT1080-NT tox: kills 2HG-producing HT-1080-NT fibrosarcoma cells | HT-1080-NT fibrosarcoma viability, CellTiter-Glo ATP luminescence, 48 h | Potency, µM (series often up to 46.1 µM), without a hit: at the highest dose activity, negative = less viability, hits mostly cytotoxic | hit rate 1.6% among 360,000 | AID 686970;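 note: NT is the 2HG producing partner of a matched IDH1 knockdown line; potency is the fitted concentration of half-maximal effect; 0% = DMSO-treated cells and -100% = media-only wells without cells; nearly all actives have a fitted effect of over 55% in size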
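Viability of the 2HG-overproducing fibrosarcoma line after 48 hours of compound exposure at 37 degrees C was determined by luminescence with CellTiter-Glo, and concentration-effect curves were then fitted and categorized.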
DT40 TDP1 no CPT: qHTS for Inhibitors of human tyrosyl-DNA phosphodiesterase 1 (TDP1): qHTS in cells in absence of CPT | hit rate 15% among 420,000 | Potency, µM (top dose mostly 46.2 µM), for the others: at the top dose activity change, negative = growth inhibition, most hits filed as inhibitors | DT40 Tdp1-/- hTDP1 cells, no CPT, ATP luminescence, 48 h; note: potency is the fitted concentration of half-maximal effect; nearly all actives have a fitted effect of over 55% in size
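Chicken DT40 Tdp1-/- cells complemented with human TDP1, screened without camptothecin (DMSO vehicle only), 400 cells/well. Compounds pin-transferred, cells incubated at 37 °C for at least 48 hr. Growth read as ATP-dependent luminescence (CellTiter-Glo, 30 min at RT).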
Starred values were filed as active, the others as inactive; u = inconclusive; x = no result given. Unless noted, calls come from the whole dose curve; as a rule, active = well fitted curve in the direction sought with a large enough effect; inconclusive = small, poorly fitted or top-dose-only effect, or another doubt; inactive = no such curve, though single readings can be large; an effect the other way counts as inactive or inconclusive. Unless noted, % is set by controls: 0 for no effect and ±100 for the full control effect.

SMILES	HT1080 IDH1KD tx	TDP1 cell CPT	IL-1B inflam inh	HT1080-NT tox	DT40 TDP1 no CPT
O=C(NCc1ccccc1)c1ccc(S(=O)(=O)N2CCCc3ccccc32)cc1	-6%	-28%	-30	-3%	2%
O=C(CCN1C(=O)/C(=C/c2ccc(Cl)cc2)SC1=S)Nc1cccc(C(=O)O)c1	0%	1%	11	-13%	-12%
COc1cc(OC)cc(C(=O)NCC(=O)N2CC=C(c3ccccc3)CC2)c1	13µM*	3.3µM*	14	16µM*	4.6µM*
Cc1cccc(N=C2NC(=O)/C(=C\c3cccs3)S2)c1	-12%	13µM*	-6	-10%	9.2µM*
CCOC(=O)c1c(NC(=O)CCl)sc(CN(C)C)c1-c1ccccc1	u	4.1µM*	-98*	u	9.2µM*
CC(=O)Nc1cc(-c2ccccc2CN(C)C)cn2c(-c3ccc(C(C)=O)cc3)cnc12	u	u	68	18µM*	16µM*
CCOc1ccc(S(=O)(=O)Nc2ccc3c(c2)CCCN3C(=O)c2cccs2)cc1	x	u	x	x	-100%
CCC(C)NC(=O)CN1C(=O)C(CC)Sc2ccccc21 (stereo not given)	-3%	5%	13	10%	14%
c1ccc(-c2ccc(-c3cnc4n3CCCCC4)cc2)cc1	u	u	u	u	18µM*
CCCCSc1nc2ccc(Nc3nc(N4CCOCC4)nc(N4CCOCC4)n3)cc2s1	u	u	u	u	21µM*
COc1ccc(CCNC(=S)Nc2cc(C)cc(C)c2)cc1	2%	u	-10	-7%	23µM*
CN(Cc1cccc(Cl)c1Cl)C(=O)c1cc(S(=O)(=O)N2CCOCC2)ccc1F	-2%	16µM*	u	-12%	21µM*
CN(C)S(=O)(=O)N1CCN(CC(=O)Nc2ccc(F)cc2)CC1	-2%	4%	-6	-3%	-17%
OCCCCNCc1ccc(OCc2ccc(Cl)cc2Cl)cc1	u	21µM*	-101*	u	23µM*
Cc1ccc2c(C(=O)CNc3nccs3)c(C)[nH]c2c1	x	-26%	x	x	u
O=C(CNc1cccc(C(F)(F)F)c1)N/N=C/c1cccc(Br)c1	15%	18µM*	-16	22%	u
Cc1ccc(N(C(=O)CNC(=O)c2ccco2)C(C(=O)NC2CCCCC2)c2ccncc2)cc1F (stereo not given)	-3%	9%	-8	-2%	4%
Cn1c(OCc2cccnc2)nc2c1c(=O)n(Cc1ccccc1)c(=O)n2C	-5%	u	12	-2%	18µM*
O=C(Nc1nnc(C2CC2)o1)c1ccc(S(=O)(=O)N2CCCc3ccccc32)cc1	u	4.6µM*	28	u	u
CC(=O)N1CCN(c2ccc([N+](=O)[O-])c(-n3nc(C)cc3C)c2)CC1	16%	-6%	0	12%	-3%
CC[C@]12c3[nH]c4ccc(Cl)cc4c3CCN1C(=O)[C@@H](CC(=O)NCc1ccc(OC)c(OC)c1)C[C@@H]2C(=O)N1CCN(C(=O)c2ccco2)CC1	0%	u	26	7%	u
O=C(O)/C=C/C(=O)Nc1ccccc1SC(F)(F)F	8%	7.3µM*	7	12%	21µM*
COc1cc(C#N)ccc1OCC(=O)N1CCc2ccccc2C1	14%	12%	-12	9%	-17%
CC(C)Oc1ccc(NC(=O)Oc2ccccc2)cc1	-6%	u	-7	-3%	-28%
CCN(CC)C(=O)/C(=C/c1cn(S(=O)(=O)N(C)C)c2ccccc12)NC(=O)c1ccc(OC)cc1	u	u	5	u	21µM*
SMILES	HT1080 IDH1KD tx	TDP1 cell CPT	IL-1B inflam inh	HT1080-NT tox	DT40 TDP1 no CPT
COc1ccccc1N(CC(O)Cn1c(C)nc2ccccc21)S(=O)(=O)c1ccccc1 (stereo not given)	19%	u	13	4%	29µM*
O=C(NCO)c1cccnc1	7%	0%	6	4%	-6%
Cc1nc(N2CCCCC2)sc1C(=O)c1cccc([N+](=O)[O-])c1	0%	u	-103*	-12%	u
CC(C)Cc1ccc(CN2CCCC(NC(=O)CCN3CCOCC3)C2)cc1 (stereo not given)	-1%	u	-9	-7%	u
CCOC(=O)N/N=C(\C)c1ccccc1OC(F)F	1%	13%	20	6%	-3%
CCOc1cc(/C=C2\C(=O)ON=C2c2ccccc2)cc(Br)c1O	u	u	-104*	u	u
COc1ccc(-c2nc(-c3ccccc3)c(-c3ccccc3)[nH]2)cc1Br	x	18µM*	x	x	13µM*
Cc1ccc(C(=O)NCC(=O)OCCCOC(=O)CNC(=O)c2ccc(C)c(C)c2)cc1C	0%	-16%	17	0%	-13%
CCc1ccccc1NC(=S)NNC(=O)c1ccccc1Cl	11%	6.5µM*	5	-3%	5.8µM*
CCCS(=O)(=O)N1CC(=O)N(c2cc(C)cc(C)c2)C(C)(C(=O)NC2CCCCCC2)C1 (stereo not given)	x	-12%	x	x	-17%
COc1ccc(Cl)cc1NC(=O)CN1CCc2ccccc21	-10%	-11%	0	-11%	u
CCOc1ccc(CCN2C(=O)C(=O)N([C@@H](Cc3ccccc3)CN3CCC[C@H]3CN3C(=O)C(=O)NC[C@@H]3Cc3ccccc3)C[C@@H]2Cc2ccccc2)cc1	u	u	u	u	23µM*
O=C(OCc1ccccc1)N1CCC2CC1c1cc(N3CCNCC3)ccc12 (stereo not given)	-10%	u	u	-21%	16µM*
CCCCN1CC(N2CCN(CCN(C)C)CC2)CS1(=O)=O (stereo not given)	8%	-4%	0	-4%	4%
O=C(Nc1cccc2ncccc12)c1ccco1	12%	6%	3	0%	-4%
O=C(Cc1ccc(Cl)cc1)c1c(O)cc(O)cc1O	x	-9%	x	x	-5%
Cn1ccsc1=NC(=O)c1cccc(C#N)c1	12%	0%	-25	20%	-22%
Cc1cccc(C)c1-n1nnnc1C(c1ccnc2ccccc12)N1CCN(CC(=O)NC(C)C)CC1 (stereo not given)	u	-13%	39	12%	-27%
CNc1cccc(-c2ccc(N3CCN(C)CC3)nc2)n1	1%	-6%	-17	11%	-4%
Cc1ccc(-c2noc(-c3ccc(NCc4ccco4)c([N+](=O)[O-])c3)n2)cc1	x	-9%	x	x	-5%
CN(Cc1ccco1)C(=O)c1ccc(CNS(=O)(=O)c2ccc3c(c2)C(C)(C)C(=O)N3C)cc1	-1%	-6%	0	1%	-29%
Cc1ccn2c(C(C)O)nnc2c1 (stereo not given)	0%	1%	16	-1%	-11%
CCC(=O)N1CCc2cc(Br)cc(S(=O)(=O)N3CCCC(C(=O)Nc4cccc(Cl)c4C)C3)c21 (stereo not given)	x	15µM*	x	x	12µM*
